Bioassay records: PubChem BioAssay, The Scripps Research Institute Molecular Screening Center
An excerpt weighted towards active compounds, which were near 2.9% of everything screened.
PLC-beta3 inh = human PLC-beta3 inhibitors, primary screen, biochemical, fluorescence; 1-phosphatidylinositol 4,5-bisphosphate phosphodiesterase beta-3 (Homo sapiens), Q01970; Purified PLC-beta3, fluorogenic substrate; inhibition, % at 12.2 µM; actives 0.18% (n = 370,000); AID 720704, 2013; in the data active means inhibition above about 11%
KLK7 zymogen act = proKLK7 zymogen activators, primary screen, biochemical, fluorescence intensity; Kallikrein-7 (Homo sapiens), P49862; purified proKLK7, EDANS-DABCYL substrate fluorescence; 100% is mature enzyme control, 0% vehicle; activation, % at 7 µM; actives 0.9% (n = 370,000);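 active means activation above the mean of all tested compounds plus 3 SD, computed per campaign excluding outliers beyond control limits, cut at about 13% in these data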
PLC-gamma1 inh = PLC-gamma1 enzyme inhibitors, primary screen, biochemical, fluorescence, purified enzyme. inhibition, % at 12.2 µM. fluorogenic substrate. actives 0.84% (n = 370,000); in the data active means inhibition above about 9.5%
ADAM17 inh = ADAM17 inhibitors, primary screen, biochemical, QFRET | actives 0.83% (n = 370,000) | inhibition, % at 6.95 µM | recombinant ADAM17, EDANS/DABCYL FRET peptide cleavage | AID 720648, 2013 | Disintegrin and metalloproteinase domain-containing protein 17 (Homo sapiens), P78536;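 active means inhibition above the mean of compounds lying between control limits plus 3 SD, set per campaign, cut at about 8.5% in these data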
ADAM10 inh = human ADAM10 inhibitors, primary screen, biochemical, QFRET, HTS | Disintegrin and metalloproteinase domain-containing protein 10 (Homo sapiens), O14672 | recombinant ADAM10, EDANS/DABCYL FRET peptide cleavage, 3 h | inhibition, % at 7 µM | actives 0.62% (n = 370,000) | AID 720582, 2013;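 active means inhibition above a per-campaign cutoff equal to the mean of compounds falling between control-based bounds plus 3 SD, cut at about 20% in these data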
proKLK7 act conf = proKLK7 zymogen activators, confirmation, biochemical, fluorescence intensity, triplicate; shares compounds with KLK7 zymogen act; purified proKLK7, EDANS-DABCYL substrate fluorescence; scaled: vehicle 0, mature enzyme 100; activation, % at 7 µM; actives 68% (n = 3,200); AID 686949, 2013;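 active means activation, as change over the incubation, above the mean of all tested compounds plus 3 SD, cut at about 13% in these data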
EDANS-DABCYL int = EDANS-DABCYL substrate optical interference, artefact control for kallikrein-7 zymogen activator project, biochemical, fluorescence intensity, high throughput | shares compounds with KLK7 zymogen act | no enzyme, 4 h; solvent 0%, active enzyme control 100% | activation, % at 7 µM | actives 80% (n = 3,200);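 active means activation above the all-compound mean plus 3 SD, ignoring values outside control-based bounds, cut at about 4.8% in these data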;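 further: value is the 4 h activation minus the activation read at time zero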
K7 EDANS ctr = counter-screen for kallikrein-7 activators: EDANS-DABCYL interference, dose response. shares compounds with KLK7 zymogen act. EDANS-DABCYL peptide fluorescence interference, no enzyme. EC50, µM. actives 20% (n = 250). AID 720493;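 active means compounds that raise the fluorescence signal in this interference counterscreen, with EC50 at or below 10 µM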;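 further: intact quenched peptide substrate alone read at 355 nm excitation and 520 nm emission; signal is fluorescence gain from T0 to T4 after four hours at room temperature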
Numbers stand for hits.

Results for Cc1cc(=O)oc2c3c(cc(OCC(=O)NCc4ccncc4)c12)OC(C)(C)CC3 ?
PLC-beta3 inh: inactive; KLK7 zymogen act: 23; PLC-gamma1 inh: inactive; ADAM17 inh: inactive; ADAM10 inh: inactive; proKLK7 act conf: 37; EDANS-DABCYL int: inactive; K7 EDANS ctr: inactive

Results for CCC(C)Nc1cc(C)c(C#N)c2nc3ccccc3n12 (stereo not drawn) ?
PLC-beta3 inh: inactive; KLK7 zymogen act: 26; PLC-gamma1 inh: inactive; ADAM17 inh: inactive; ADAM10 inh: inactive; proKLK7 act conf: inactive; EDANS-DABCYL int: inactive

Results for CC(C)(C)CSc1nnc(-c2cccnc2)n1Cc1ccccc1 ?
PLC-beta3 inh: inactive; KLK7 zymogen act: inactive; PLC-gamma1 inh: inactive; ADAM17 inh: inactive; ADAM10 inh: inactive

How did O=C(NCc1nnc(SCC(=O)N2CCCC2)o1)c1ccccc1F do in these assays?
PLC-beta3 inh: inactive; KLK7 zymogen act: 62; PLC-gamma1 inh: inactive; ADAM17 inh: inactive; ADAM10 inh: inactive; proKLK7 act conf: inactive; EDANS-DABCYL int: inactive

How did CCOC(=O)CSc1nc(C)cc(C)c1C#N do in these assays?
PLC-beta3 inh: inactive; KLK7 zymogen act: 29.9; PLC-gamma1 inh: inactive; ADAM17 inh: inactive; ADAM10 inh: inactive; proKLK7 act conf: 56.1; EDANS-DABCYL int: 53.5

How did NNC(=O)c1ccc(CSc2cccc3cccnc23)cc1 do in these assays?
PLC-beta3 inh: inactive; KLK7 zymogen act: 13; PLC-gamma1 inh: inactive; ADAM17 inh: inactive; ADAM10 inh: inactive; proKLK7 act conf: inactive; EDANS-DABCYL int: inactive

How did Cc1cccc(C2Nc3ccccc3C(=O)N2c2ccccc2)n1 (stereo not drawn) do in these assays?
PLC-beta3 inh: inactive; KLK7 zymogen act: 19.2; PLC-gamma1 inh: inactive; ADAM17 inh: inactive; ADAM10 inh: inactive; proKLK7 act conf: 40.5; EDANS-DABCYL int: 43.4

Results for O=C(O)CCC(=O)c1ccc2ccc3cccc4ccc1c2c34 ?
PLC-beta3 inh: inactive; KLK7 zymogen act: 26; PLC-gamma1 inh: inactive; ADAM17 inh: inactive; ADAM10 inh: inactive; proKLK7 act conf: 62; EDANS-DABCYL int: 65

Results for O=S1(=O)c2c(cccc2N2CCSCC2)Oc2ccccc2CN1Cc1cn(Cc2ccc(C(F)(F)F)cc2)nn1 ?
PLC-beta3 inh: inactive; KLK7 zymogen act: inactive; PLC-gamma1 inh: inactive; ADAM17 inh: inactive; ADAM10 inh: inactive

What do the screens show for `CCN(CC)CCCNc1cc(C(F)(F)F)c(C#N)c2nc3ccccc3n12`?
PLC-beta3 inh: inactive; KLK7 zymogen act: 53.0; PLC-gamma1 inh: inactive; ADAM17 inh: inactive; ADAM10 inh: inactive; proKLK7 act conf: inactive; EDANS-DABCYL int: inactive

Results for COc1ccc(CNC(=O)C(=O)NCC2OCCCN2S(=O)(=O)c2cccs2)cc1 (stereo not drawn) ?
PLC-beta3 inh: inactive; KLK7 zymogen act: inactive; PLC-gamma1 inh: inactive; ADAM17 inh: inactive; ADAM10 inh: inactive

Results for COc1ccc(O)c(C(=O)CC(=O)c2ccncc2)c1 ?
PLC-beta3 inh: inactive; KLK7 zymogen act: 14.1; PLC-gamma1 inh: inactive; ADAM17 inh: inactive; ADAM10 inh: inactive; proKLK7 act conf: 282.2; EDANS-DABCYL int: 290.0

How did COC(=O)c1nc2ccc(N3CCOCC3)cc2c(C)c1C(=O)OC do in these assays?
PLC-beta3 inh: inactive; KLK7 zymogen act: 22.2; PLC-gamma1 inh: inactive; ADAM17 inh: inactive; ADAM10 inh: inactive; proKLK7 act conf: inactive; EDANS-DABCYL int: 24.6

What do the screens show for `O=C1NC(c2ccc(O)cc2)Nc2ccccc21` (stereo not drawn)?
PLC-beta3 inh: inactive; KLK7 zymogen act: 28.5; PLC-gamma1 inh: inactive; ADAM17 inh: inactive; ADAM10 inh: inactive; proKLK7 act conf: 25.2; EDANS-DABCYL int: 26.9

How did O=S(=O)(c1cc(F)ccc1F)N1CCC2(CC1)OCCN2S(=O)(=O)c1cccs1 do in these assays?
PLC-beta3 inh: inactive; KLK7 zymogen act: inactive; PLC-gamma1 inh: inactive; ADAM17 inh: inactive; ADAM10 inh: inactive

Results for CCC[C@H]1[C@@H](NC(=O)NCC)CC[C@@]23CCCN2C(=O)CCC[C@@H]13 ?
PLC-beta3 inh: inactive; PLC-gamma1 inh: inactive; ADAM17 inh: inactive; ADAM10 inh: inactive

How did CCCCCOC(=O)C(C)c1c(C)[nH]c(=S)[nH]c1=O (stereo not drawn) do in these assays?
PLC-beta3 inh: inactive; KLK7 zymogen act: inactive; PLC-gamma1 inh: inactive; ADAM17 inh: inactive; ADAM10 inh: inactive

Results for CC(C)(C)OC(=O)N1CC=C2C(C#N)=C(N)C(C#N)(C#N)[C@H](c3cccnc3)[C@H]2C1 ?
PLC-beta3 inh: inactive; KLK7 zymogen act: 19; PLC-gamma1 inh: inactive; ADAM17 inh: inactive; ADAM10 inh: inactive; proKLK7 act conf: 37; EDANS-DABCYL int: 34

Results for CCOC(=O)Cn1c(=NC(=O)c2cc(-c3cccs3)nc3ccccc23)sc2cc(S(N)(=O)=O)ccc21 ?
PLC-beta3 inh: inactive; KLK7 zymogen act: 172; PLC-gamma1 inh: inactive; ADAM17 inh: inactive; ADAM10 inh: inactive; proKLK7 act conf: inactive; EDANS-DABCYL int: inactive

Results for Cc1ccccc1OCc1nnc(SCC(=O)Nc2ccc3c(c2)OCO3)n1C ?
PLC-beta3 inh: inactive; KLK7 zymogen act: inactive; PLC-gamma1 inh: inactive; ADAM17 inh: inactive; ADAM10 inh: inactive

Results for COCCn1c(=S)[nH]c2cc(C(=O)N3CC(C)CC(C)C3)ccc2c1=O (stereo not drawn) ?
PLC-beta3 inh: inactive; KLK7 zymogen act: inactive; PLC-gamma1 inh: inactive; ADAM17 inh: inactive; ADAM10 inh: inactive

Results for Cc1cc2cc3c(=O)[nH]c(=O)nc-3n(CC(O)C(O)C(O)CO)c2cc1C (stereo not drawn) ?
PLC-beta3 inh: inactive; KLK7 zymogen act: 48; PLC-gamma1 inh: inactive; ADAM17 inh: inactive; ADAM10 inh: inactive; proKLK7 act conf: 61; EDANS-DABCYL int: 71

How did C=CCOc1c2ccc(C(=O)NCc3ccccc3OC)cc2nn1C do in these assays?
PLC-beta3 inh: inactive; KLK7 zymogen act: 14; PLC-gamma1 inh: inactive; ADAM17 inh: inactive; ADAM10 inh: inactive; proKLK7 act conf: inactive; EDANS-DABCYL int: 15
